# Source: PMC7862700, “An all-to-all approach to the identification of sequence-specific readers for epigenetic DNA modifications on cytosine”
# Legend:
# Assay in all cases: DAPPL (digital affinity profiling via proximity ligation, sequencing); 10 mM Tris-HCl pH 7.5, 50 mM NaCl, 1 mM DTT, 4% glycerol, room temperature, 30 min; GST-TFs on glutathione beads, 16-mer random dsDNA library, 0.1% formaldehyde crosslink after washing; high values mean tight binding
# FLI1 = molecular target: T1, FLI1 (Homo sapiens, UniProt Q01543 1-452); settings: protein: recombinant; tags: N-terminal GST; dsDNA, one strand shown
# T1 sequence: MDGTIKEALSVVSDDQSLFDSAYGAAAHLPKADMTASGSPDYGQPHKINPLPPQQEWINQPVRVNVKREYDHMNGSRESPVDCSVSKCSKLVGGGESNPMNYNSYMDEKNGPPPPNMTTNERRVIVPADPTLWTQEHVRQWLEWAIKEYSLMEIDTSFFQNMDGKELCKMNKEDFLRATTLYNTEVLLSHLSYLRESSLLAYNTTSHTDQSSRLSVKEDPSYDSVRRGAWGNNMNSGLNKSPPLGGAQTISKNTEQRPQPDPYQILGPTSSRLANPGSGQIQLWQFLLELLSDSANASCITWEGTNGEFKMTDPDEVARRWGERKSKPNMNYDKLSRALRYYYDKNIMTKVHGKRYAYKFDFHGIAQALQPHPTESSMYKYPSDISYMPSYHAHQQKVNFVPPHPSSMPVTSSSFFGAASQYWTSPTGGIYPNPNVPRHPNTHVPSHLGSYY
# How it was run: (§1)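 Each value of binding signal is a hexamer's read frequency for a factor divided by the same hexamer's frequency in the tag-only sample. Barcoded, bead-captured GST fusions of human transcription factors made in yeast were pooled with that sample and incubated with 200 nmole of a random double-stranded 16-mer DNA library in Tris/NaCl/DTT/glycerol buffer at room temperature for 30 min. Washing, 0.1% formaldehyde crosslinking, proximity ligation, PCR and Illumina NextSeq500 sequencing followed.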
# ELK1 = molecular target: T2, ELK1 (Homo sapiens, UniProt P19419 1-428); settings: protein: recombinant; tags: N-terminal GST; dsDNA, one strand shown
# T2 sequence: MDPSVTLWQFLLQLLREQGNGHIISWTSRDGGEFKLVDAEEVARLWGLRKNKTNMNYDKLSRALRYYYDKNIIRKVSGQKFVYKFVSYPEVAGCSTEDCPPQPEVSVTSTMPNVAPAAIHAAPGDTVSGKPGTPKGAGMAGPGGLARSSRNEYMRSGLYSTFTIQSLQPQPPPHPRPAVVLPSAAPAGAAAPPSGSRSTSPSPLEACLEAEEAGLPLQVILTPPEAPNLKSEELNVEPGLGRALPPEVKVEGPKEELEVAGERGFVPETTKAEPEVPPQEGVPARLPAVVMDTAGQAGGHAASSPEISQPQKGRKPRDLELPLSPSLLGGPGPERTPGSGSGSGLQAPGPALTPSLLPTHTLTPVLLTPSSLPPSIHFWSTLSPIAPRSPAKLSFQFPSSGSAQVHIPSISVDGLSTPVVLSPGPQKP
# How it was run: as §1
# GABPA = molecular target: T3, GABPA (Homo sapiens, UniProt Q06546 1-454); settings: protein: recombinant; tags: N-terminal GST; dsDNA, one strand shown
# T3 sequence: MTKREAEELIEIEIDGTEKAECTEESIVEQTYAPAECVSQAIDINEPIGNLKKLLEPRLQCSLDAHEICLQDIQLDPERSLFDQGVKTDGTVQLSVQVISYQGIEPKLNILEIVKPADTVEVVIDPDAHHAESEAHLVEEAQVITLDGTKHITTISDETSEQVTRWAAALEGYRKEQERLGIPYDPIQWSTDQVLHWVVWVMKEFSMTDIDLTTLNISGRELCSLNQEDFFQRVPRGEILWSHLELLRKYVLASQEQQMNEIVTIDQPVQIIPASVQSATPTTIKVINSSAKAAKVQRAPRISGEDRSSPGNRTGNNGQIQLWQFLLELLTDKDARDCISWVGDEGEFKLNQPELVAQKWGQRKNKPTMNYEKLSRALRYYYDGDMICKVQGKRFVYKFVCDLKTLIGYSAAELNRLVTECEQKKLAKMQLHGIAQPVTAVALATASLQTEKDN
# How it was run: as §1
# ERG = molecular target: T4, ERG (Homo sapiens, UniProt P11308 1-479); settings: protein: recombinant; tags: N-terminal GST; dsDNA, one strand shown
# T4 sequence: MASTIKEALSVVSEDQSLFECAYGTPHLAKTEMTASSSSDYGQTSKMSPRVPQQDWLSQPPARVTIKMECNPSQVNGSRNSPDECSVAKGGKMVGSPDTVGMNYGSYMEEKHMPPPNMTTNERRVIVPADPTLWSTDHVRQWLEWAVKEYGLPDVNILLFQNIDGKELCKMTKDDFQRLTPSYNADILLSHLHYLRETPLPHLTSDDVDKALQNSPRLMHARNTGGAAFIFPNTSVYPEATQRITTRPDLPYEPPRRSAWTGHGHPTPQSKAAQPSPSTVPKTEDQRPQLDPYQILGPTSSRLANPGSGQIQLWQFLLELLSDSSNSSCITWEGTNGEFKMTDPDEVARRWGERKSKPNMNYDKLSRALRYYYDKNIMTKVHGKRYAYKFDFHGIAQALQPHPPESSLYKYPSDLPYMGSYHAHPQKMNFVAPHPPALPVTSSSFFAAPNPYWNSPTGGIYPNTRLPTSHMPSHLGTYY
# How it was run: as §1
# ELF1 = ELF1 (Homo sapiens, UniProt P32519 1-619); settings: protein: recombinant; tags: N-terminal GST; dsDNA, one strand shown
# How it was run: as §1
# EHF = molecular target: T5, EHF (Homo sapiens, UniProt Q9NZC4 1-300); settings: protein: recombinant; tags: N-terminal GST; dsDNA, one strand shown
# T5 sequence: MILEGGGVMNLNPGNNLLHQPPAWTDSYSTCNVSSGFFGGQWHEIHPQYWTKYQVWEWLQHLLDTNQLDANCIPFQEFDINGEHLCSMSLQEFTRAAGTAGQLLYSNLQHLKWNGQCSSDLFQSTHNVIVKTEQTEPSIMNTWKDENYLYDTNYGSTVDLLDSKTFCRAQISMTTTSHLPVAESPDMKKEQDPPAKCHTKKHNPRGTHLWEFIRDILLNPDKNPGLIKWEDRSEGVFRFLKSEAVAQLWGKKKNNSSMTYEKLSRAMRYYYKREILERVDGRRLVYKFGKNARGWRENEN
# How it was run: as §1
# SPI1 = SPI1 (Homo sapiens, UniProt P17947 1-270); settings: protein: recombinant; tags: N-terminal GST; dsDNA, one strand shown
# How it was run: as §1
# SPIB = SPIB (Homo sapiens, UniProt Q01892 1-262); settings: protein: recombinant; tags: N-terminal GST; dsDNA, one strand shown
# How it was run: as §1
# ELK3 = molecular target: T6, ELK3 (Homo sapiens, UniProt P41970 1-407); settings: protein: recombinant; tags: N-terminal GST; dsDNA, one strand shown
# T6 sequence: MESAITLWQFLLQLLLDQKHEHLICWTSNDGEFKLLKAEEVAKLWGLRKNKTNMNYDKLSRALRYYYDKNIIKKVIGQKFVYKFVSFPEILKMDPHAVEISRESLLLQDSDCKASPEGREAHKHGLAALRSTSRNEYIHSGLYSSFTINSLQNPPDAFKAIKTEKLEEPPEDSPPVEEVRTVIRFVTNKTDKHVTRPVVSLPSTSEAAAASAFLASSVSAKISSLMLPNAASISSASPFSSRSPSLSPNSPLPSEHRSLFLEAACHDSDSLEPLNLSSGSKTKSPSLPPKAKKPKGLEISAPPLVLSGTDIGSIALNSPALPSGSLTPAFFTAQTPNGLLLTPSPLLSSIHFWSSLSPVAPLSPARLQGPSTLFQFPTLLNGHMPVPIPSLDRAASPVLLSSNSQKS
# How it was run: as §1
# FEV = molecular target: T7, FEV (Homo sapiens, UniProt Q99581 1-238); settings: protein: recombinant; tags: N-terminal GST; dsDNA, one strand shown
# T7 sequence: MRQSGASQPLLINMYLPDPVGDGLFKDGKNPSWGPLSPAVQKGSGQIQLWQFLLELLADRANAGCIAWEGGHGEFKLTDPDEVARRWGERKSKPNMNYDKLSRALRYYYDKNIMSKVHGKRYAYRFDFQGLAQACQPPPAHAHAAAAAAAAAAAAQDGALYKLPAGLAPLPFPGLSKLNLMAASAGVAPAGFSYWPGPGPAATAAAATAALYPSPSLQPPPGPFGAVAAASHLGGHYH
# How it was run: as §1
# ETV5 = ETV5 (Homo sapiens, UniProt P41161 1-510); settings: protein: recombinant; tags: N-terminal GST; dsDNA, one strand shown
# How it was run: as §1
# HSF1 = HSF1 (Homo sapiens, UniProt Q00613 1-529); settings: protein: recombinant; tags: N-terminal GST; chain copies: 3; dsDNA, one strand shown
# How it was run: as §1
# SPIC = molecular target: T8, SPIC (Homo sapiens, UniProt Q8N5J4 1-248); settings: protein: recombinant; tags: N-terminal GST; dsDNA, one strand shown
# T8 sequence: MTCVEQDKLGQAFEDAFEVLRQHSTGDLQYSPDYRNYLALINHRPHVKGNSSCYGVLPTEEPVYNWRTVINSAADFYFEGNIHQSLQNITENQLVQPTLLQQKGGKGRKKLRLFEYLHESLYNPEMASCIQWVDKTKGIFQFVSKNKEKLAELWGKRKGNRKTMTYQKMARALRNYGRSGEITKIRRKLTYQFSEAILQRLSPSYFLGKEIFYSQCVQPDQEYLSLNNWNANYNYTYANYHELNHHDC
# How it was run: as §1
# ELF4 = ELF4 (Homo sapiens, UniProt Q99607 1-663); settings: protein: recombinant; tags: N-terminal GST; dsDNA, one strand shown
# How it was run: as §1
# ELK4 = molecular target: T9, ELK4 (Homo sapiens, UniProt P28324-2 1-405); settings: protein: recombinant; tags: N-terminal GST; dsDNA, one strand shown
# T9 sequence: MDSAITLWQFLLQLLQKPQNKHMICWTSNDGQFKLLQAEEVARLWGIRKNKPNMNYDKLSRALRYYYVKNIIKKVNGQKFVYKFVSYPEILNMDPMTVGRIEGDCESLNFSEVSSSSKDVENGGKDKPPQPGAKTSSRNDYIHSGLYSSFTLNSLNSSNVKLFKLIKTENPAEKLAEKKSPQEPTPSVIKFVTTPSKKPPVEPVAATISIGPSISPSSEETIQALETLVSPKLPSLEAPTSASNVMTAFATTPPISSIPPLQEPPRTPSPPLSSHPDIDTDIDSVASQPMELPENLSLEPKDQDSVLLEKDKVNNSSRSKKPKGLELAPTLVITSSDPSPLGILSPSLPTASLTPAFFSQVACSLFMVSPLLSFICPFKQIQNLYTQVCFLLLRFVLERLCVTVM
# How it was run: as §1
# ETV2 = molecular target: T10, ETV2 (Homo sapiens, UniProt O00321 1-342); settings: protein: recombinant; tags: N-terminal GST; dsDNA, one strand shown
# T10 sequence: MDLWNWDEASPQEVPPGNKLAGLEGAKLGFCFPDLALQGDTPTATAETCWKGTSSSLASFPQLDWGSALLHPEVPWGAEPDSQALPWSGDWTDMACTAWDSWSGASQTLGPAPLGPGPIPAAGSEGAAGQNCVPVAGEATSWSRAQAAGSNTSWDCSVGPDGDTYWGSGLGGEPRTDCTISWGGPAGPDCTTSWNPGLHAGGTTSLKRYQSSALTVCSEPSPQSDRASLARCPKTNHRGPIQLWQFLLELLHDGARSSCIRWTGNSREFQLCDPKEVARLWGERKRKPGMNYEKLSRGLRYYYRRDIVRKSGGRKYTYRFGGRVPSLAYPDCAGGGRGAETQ
# How it was run: as §1
# ELF3 = molecular target: T11, ELF3 (Homo sapiens, UniProt P78545 1-371); settings: protein: recombinant; tags: N-terminal GST; dsDNA, one strand shown
# T11 sequence: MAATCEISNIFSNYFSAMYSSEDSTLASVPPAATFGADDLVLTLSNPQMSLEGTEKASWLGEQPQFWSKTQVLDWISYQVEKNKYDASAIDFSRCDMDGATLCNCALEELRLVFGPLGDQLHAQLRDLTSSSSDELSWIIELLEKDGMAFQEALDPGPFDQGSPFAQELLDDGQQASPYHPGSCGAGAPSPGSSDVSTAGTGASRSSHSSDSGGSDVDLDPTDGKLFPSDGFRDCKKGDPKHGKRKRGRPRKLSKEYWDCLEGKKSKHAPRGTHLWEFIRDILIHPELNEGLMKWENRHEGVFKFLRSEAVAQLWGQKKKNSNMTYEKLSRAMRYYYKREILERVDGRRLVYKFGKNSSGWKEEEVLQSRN
# How it was run: as §1
# CRX = CRX (Homo sapiens, UniProt O43186 1-299); settings: protein: recombinant; tags: N-terminal GST; dsDNA, one strand shown
# How it was run: as §1
# ETV1 = ETV1 (Homo sapiens, UniProt P50549 1-477); settings: protein: recombinant; tags: N-terminal GST; dsDNA, one strand shown
# How it was run: as §1
# Chain of HSF1 (Q00613 whole entry): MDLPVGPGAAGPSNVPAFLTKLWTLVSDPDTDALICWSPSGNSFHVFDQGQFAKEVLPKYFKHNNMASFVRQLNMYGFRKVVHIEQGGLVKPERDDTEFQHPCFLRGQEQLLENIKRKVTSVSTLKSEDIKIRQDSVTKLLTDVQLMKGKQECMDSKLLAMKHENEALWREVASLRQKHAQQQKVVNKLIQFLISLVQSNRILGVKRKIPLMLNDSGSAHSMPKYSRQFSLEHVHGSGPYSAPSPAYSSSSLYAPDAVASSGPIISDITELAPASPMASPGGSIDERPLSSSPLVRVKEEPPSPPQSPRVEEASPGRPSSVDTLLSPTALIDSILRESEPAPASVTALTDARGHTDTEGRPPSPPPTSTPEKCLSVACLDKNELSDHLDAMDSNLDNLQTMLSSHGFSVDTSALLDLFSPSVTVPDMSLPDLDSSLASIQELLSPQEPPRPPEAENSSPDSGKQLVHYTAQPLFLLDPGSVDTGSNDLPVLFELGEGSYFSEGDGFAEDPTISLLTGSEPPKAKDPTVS
# Chain of ELF4 (Q99607 whole entry): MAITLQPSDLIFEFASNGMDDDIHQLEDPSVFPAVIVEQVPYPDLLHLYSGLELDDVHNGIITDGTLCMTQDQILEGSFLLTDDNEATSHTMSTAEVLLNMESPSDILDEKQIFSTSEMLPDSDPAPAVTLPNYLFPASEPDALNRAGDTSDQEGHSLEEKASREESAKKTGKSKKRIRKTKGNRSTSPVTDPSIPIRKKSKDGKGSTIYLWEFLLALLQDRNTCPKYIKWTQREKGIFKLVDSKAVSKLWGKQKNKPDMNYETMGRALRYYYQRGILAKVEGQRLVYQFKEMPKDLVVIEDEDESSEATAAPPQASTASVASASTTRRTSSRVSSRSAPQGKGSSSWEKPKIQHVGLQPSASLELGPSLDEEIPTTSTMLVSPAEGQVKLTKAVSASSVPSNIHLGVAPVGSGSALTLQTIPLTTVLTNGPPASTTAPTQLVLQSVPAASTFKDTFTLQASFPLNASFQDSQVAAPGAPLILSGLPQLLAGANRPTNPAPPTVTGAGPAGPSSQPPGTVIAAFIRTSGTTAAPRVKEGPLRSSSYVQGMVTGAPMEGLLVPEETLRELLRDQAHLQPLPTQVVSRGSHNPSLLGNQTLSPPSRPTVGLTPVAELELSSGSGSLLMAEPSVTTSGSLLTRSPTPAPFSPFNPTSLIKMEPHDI
# Chain of ELF1 (P32519 whole entry): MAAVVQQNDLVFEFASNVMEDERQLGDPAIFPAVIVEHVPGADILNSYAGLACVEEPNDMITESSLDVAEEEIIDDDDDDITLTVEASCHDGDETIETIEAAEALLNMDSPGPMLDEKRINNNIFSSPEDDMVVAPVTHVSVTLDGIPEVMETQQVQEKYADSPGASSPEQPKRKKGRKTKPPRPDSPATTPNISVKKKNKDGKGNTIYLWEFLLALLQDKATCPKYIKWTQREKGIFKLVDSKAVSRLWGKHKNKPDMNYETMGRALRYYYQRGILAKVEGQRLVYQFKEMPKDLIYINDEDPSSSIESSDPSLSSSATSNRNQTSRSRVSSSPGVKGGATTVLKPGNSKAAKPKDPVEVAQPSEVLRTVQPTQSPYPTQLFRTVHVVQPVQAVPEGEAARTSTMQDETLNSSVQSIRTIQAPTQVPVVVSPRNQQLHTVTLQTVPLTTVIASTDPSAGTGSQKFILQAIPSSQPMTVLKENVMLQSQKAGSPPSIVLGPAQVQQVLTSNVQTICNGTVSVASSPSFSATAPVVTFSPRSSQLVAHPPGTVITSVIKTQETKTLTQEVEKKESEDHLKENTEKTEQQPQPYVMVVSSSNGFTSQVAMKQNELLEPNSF
# Chain of CRX (O43186 whole entry): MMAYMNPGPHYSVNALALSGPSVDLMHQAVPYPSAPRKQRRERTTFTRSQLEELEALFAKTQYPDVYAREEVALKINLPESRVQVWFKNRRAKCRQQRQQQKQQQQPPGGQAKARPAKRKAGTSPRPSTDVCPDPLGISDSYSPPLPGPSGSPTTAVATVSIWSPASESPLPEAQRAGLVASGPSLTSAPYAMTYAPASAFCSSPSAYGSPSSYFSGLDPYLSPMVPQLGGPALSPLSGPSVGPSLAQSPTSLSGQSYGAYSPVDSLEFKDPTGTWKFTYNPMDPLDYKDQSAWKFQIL
# Chain of ETV1 (P50549 whole entry): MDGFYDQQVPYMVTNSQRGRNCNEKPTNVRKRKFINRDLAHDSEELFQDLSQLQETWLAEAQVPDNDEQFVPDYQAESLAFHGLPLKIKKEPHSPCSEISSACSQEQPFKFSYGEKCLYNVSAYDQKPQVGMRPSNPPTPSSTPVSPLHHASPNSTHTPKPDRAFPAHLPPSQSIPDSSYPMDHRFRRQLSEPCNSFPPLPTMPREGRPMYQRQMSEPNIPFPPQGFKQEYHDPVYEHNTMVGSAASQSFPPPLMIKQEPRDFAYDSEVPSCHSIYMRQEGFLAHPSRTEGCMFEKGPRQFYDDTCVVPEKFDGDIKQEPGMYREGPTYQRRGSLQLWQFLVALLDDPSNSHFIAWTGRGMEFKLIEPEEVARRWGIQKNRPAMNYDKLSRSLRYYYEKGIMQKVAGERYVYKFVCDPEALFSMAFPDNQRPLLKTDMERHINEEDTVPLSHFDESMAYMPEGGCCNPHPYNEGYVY
# Chain of ETV5 (P41161 whole entry): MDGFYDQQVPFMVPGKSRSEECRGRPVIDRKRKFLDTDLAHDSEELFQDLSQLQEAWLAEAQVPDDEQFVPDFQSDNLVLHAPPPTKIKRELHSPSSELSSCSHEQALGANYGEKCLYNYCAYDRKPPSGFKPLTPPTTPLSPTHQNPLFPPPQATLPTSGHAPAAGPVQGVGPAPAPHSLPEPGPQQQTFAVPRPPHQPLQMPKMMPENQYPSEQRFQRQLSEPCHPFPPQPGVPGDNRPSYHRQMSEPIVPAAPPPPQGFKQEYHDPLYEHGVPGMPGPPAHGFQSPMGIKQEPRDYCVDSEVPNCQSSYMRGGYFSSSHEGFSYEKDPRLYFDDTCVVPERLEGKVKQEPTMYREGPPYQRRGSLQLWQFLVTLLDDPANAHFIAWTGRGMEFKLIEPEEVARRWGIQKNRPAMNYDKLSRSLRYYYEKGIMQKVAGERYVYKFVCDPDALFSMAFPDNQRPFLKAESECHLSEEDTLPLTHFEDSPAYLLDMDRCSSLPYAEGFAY
# Chain of SPIB (Q01892 whole entry): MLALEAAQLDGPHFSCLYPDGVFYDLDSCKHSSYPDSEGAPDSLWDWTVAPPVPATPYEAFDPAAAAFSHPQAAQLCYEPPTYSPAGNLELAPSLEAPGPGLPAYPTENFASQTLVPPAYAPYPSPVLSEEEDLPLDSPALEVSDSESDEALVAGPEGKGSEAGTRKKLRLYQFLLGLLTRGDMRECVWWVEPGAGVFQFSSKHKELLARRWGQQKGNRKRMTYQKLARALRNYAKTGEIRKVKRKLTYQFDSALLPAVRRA
sequence,measurement,setting,value
CTACTA,binding signal,FLI1,"1.32 fold enrichment (6-mer frequency, TF over GST control)"
same,binding signal,ELK1,"1.36 fold enrichment (6-mer frequency, TF over GST control)"
same,binding signal,GABPA,"1.34 fold enrichment (6-mer frequency, TF over GST control)"
same,binding signal,ERG,"1.24 fold enrichment (6-mer frequency, TF over GST control)"
same,binding signal,ELF1,"1.39 fold enrichment (6-mer frequency, TF over GST control)"
same,binding signal,EHF,"1.33 fold enrichment (6-mer frequency, TF over GST control)"
same,binding signal,SPI1,"1.32 fold enrichment (6-mer frequency, TF over GST control)"
same,binding signal,SPIB,"1.3 fold enrichment (6-mer frequency, TF over GST control)"
same,binding signal,ELK3,"1.37 fold enrichment (6-mer frequency, TF over GST control)"
same,binding signal,FEV,"1.27 fold enrichment (6-mer frequency, TF over GST control)"
same,binding signal,ETV5,"1.31 fold enrichment (6-mer frequency, TF over GST control)"
same,binding signal,HSF1,"1.43 fold enrichment (6-mer frequency, TF over GST control)"
same,binding signal,SPIC,"1.4 fold enrichment (6-mer frequency, TF over GST control)"
same,binding signal,ELF4,"1.29 fold enrichment (6-mer frequency, TF over GST control)"
same,binding signal,ELK4,"1.37 fold enrichment (6-mer frequency, TF over GST control)"
same,binding signal,ETV2,"1.23 fold enrichment (6-mer frequency, TF over GST control)"
same,binding signal,ELF3,"1.35 fold enrichment (6-mer frequency, TF over GST control)"
same,binding signal,CRX,"1.36 fold enrichment (6-mer frequency, TF over GST control)"
same,binding signal,ETV1,"1.18 fold enrichment (6-mer frequency, TF over GST control)"
